# Screening results deposited in PubChem BioAssay by National Center for Advancing Translational Sciences (NCATS).
# Pf growth 96h: P. falciparum growth inhibition at 96 hour, primary screen for plastid delayed-death inhibitors. P. falciparum luciferase reporter growth, 96 h. Potency, µM (top dose mostly 28.7 µM), for the others: at the highest dose activity change, negative = inhibition, most hits filed as inhibitors. 6.9% of 320,000 active. AID 504834; also: % is scaled to controls: 0 for no effect and ±100 for the full control effect
#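 Cell-based qHTS: luciferase-tagged P. falciparum in erythrocytes (2% hematocrit, 0.05% parasitemia final) incubated with compounds for 96 hours, 37 C, 5% CO2; luciferase detection reagent then added and luminescence measured.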
# Sm TGR block: S. mansoni TGR enzyme inhibition; Potency, µM (titrated, usually from 114 µM), for the others: at the top dose activity change, negative = inhibition, usual class: inhibitors; purified TGR, DTNB reduction, TNB absorbance 405 nm; 3% of 360,000 active; Q962Y6; also: % is scaled to controls: 0 for no effect and ±100 for the full control effect; nearly all actives have a fitted effect of over 60% in size
#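 TGR 20 nM + NADPH 100 uM (dispensed conc.), cpd preinc 15 min RT; start with NADPH (500 uM addition) then DTNB (15 mM addition). Kinetic TNB absorbance, 405 nm filter. Four-parameter Hill fit across titration.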
# AMA1-RON2 inh: inhibitors of Plasmodium falciparum AMA1-RON2 interaction; Potency, µM (series often up to 58.2 µM), inactives show at the top dose activity change, negative = inhibition, usual class: inhibitors; 0.2% of 360,000 active; AlphaScreen AMA1-biotinylated RON2 peptide binding;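 also: 0% = vehicle wells and -100% = peptide control; nearly all actives have a fitted effect of over 45% in size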
#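 AMA1 (3D7) with his tag at 25 nM final met compounds first, then biotinylated RON2 peptide at 25 nM; detection used donor plus acceptor beads, 10 µg/mL apiece, read by AlphaScreen after 30 min at room temperature.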
# Pf growth 48h: P. falciparum growth inhibition at 48 hours (one generation); P. falciparum luciferase growth in erythrocytes, 48 h; Potency, µM (series often up to 28.7 µM), without a hit: at the top dose activity change, negative = inhibition, most hits filed as inhibitors; 5.9% of 310,000 active; also: % is scaled to controls: 0 for no effect and ±100 for the full control effect
#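 Compounds are pin-transferred into medium, infected erythrocytes (2% hematocrit, 0.1% parasitemia final) are added, and plates sit one parasite generation at 37 C in 5% CO2. Detection reagent is then added and luminescence measured.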
# NS1 function inh: blocks influenza NS1 protein function; Potency, µM (highest dose often 46.1 µM), for the others: top-dose activity, positive = more growth; 0.4% of 270,000 active; AID 2326; calls by dose curve; also: actives are rising curves; nearly all actives have a fitted effect of over 50% in size
#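 Read-out: OD600 growth recovery of NS1-expressing budding yeast. Cells grown overnight at 30C in -URA glucose medium, washed, resuspended and diluted 1:100 in 2% galactose assay medium, pH 6.0. Same strain lacking NS1 served as positive control.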
# Numbers without * were called inactive; ? = inconclusive; · = no result shown; [ ] = dose if it differs, or a comment. Rows were chosen to be rich in hits. Some 11% of all compounds tested hit in one or more screens of this group. Unless noted, calls follow the shape of the dose curve; as a rule, active = well fitted curve in the direction sought with a large enough effect; inconclusive = small, poorly fitted or top-dose-only effect, or another doubt; inactive = no such curve, though single readings can be large; an effect the other way counts as inactive or inconclusive. Potency is read from the fitted curve at half-maximal effect.
SMILES,Pf growth 96h,Sm TGR block,AMA1-RON2 inh,Pf growth 48h,NS1 function inh
COc1cccc(/C=C2\SC(=S)N(CCCC(=O)N(CCO)c3ccccc3)C2=O)c1,1.85µM*,-11.4%,?,11.7µM*,-30.1%
Cc1ccc(NC(=O)/C=C/c2ccc([N+](=O)[O-])s2)c(C)c1,3.29µM*,-23.1%,-12.2%,10.4µM*,-6.7%
C=CCn1c(=N)n(CC(=O)c2ccc(Cl)cc2)c2ccccc21,-0.1%,2.4%,7.4%,?,-3.4%
C#CCOCCOCCOCCNc1nc(N2CCN(C(=O)[C@H](CCCCN)n3cc([C@@H](N)C(C)CC)nn3)CC2)nc(N2CCN(C(=O)[C@H](Cc3ccc(O)cc3)n3cc([C@@H](N)CC(C)C)nn3)CC2)n1 (stereo not given in full),10.7%,1.6%,4.7%,7.5%,-1.0%
CCCC1OC23CCCCC2C(C#N)(C(=N)O3)C1(C#N)C#N (stereo not given),0.0%,-20.5%,11.3%,14.2%,-5.7%
O=C(O)C(Cc1ccccc1)N1C(=O)/C(=C/c2cccs2)SC1=S (stereo not given),10.4µM*,·,11.5%,4.0%,1.0%
CCNc1nc(C#N)nc2c1ncn2-c1cc(F)cc(F)c1,?,-28.5%,·,1.65µM*,·
Cc1ccc2cc3cc(C(=O)NCCCN4CCCC4)oc3nc2c1,-23.6%,-21.2%,-11.3%,?,-2.9%
O=C(COc1ccc(Cl)cc1Cl)c1ccc[nH]1,171.6%,11.7%,0.2%,37.8%,-4.7%
Cc1ccc(NC(=O)CSc2ccccc2)cc1S(=O)(=O)N1CCCCC1,?,-0.1%,5.1%,?,·
Cc1cc(C)n(CC(=O)O)c(=O)c1[N+](=O)[O-],48.8%[5.75 µM],39.8µM*,9.8%,8.1%,·
CCOc1ccccc1Nc1nnc(SCC(=O)Nc2cccc(S(=O)(=O)NC3=NCCCCC3)c2)s1,9.28µM*,-0.7%,-13.1%,?,?
Cc1ccn2c(=O)c(C(=O)NC3CCCCC3C)c(O)nc2c1 (stereo not given),?,-5.4%,-22.0%,2.33µM*,·
CC(C)(C)c1cc(Br)c(O)c(N=Nc2ccc(S(=O)(=O)N3CCOCC3)cc2)c1,10.4µM*,-4.2%,-19.0%,11.7µM*,·
CCOC(=O)c1c(-c2ccccc2)csc1NC(=O)c1nn(CC)cc1Br,·,9.6%,-3.8%,13.1µM*,7.6%
O=c1c2c3nc4ccccc4nc3n(/N=C/c3ccccn3)c2ncn1-c1ccccc1,-74.5%,-14.2%,86.9%,?,4.0%
COc1ccc(NC(=O)CCCN2C(=O)/C(=C\c3ccco3)SC2=S)cc1,5.22µM*,-8.0%,-11.2%[11.6 µM],8.0%,23.4%
COc1ccc(OCC(=O)Nc2ccc3c(c2)CCC3)cc1,-9.4%,0.4%,-1.4%,25.6%,·
CC(C)C1CCC(C(=O)NC(Cc2ccccc2)C(=O)O)CC1 (stereo not given),21.1%,·,·,1.5%,·
CCCCCCc1cc2cc(C(=O)Nc3cccc(OC)c3)c(=O)oc2cc1O,18.3%,-19.9%,-6.6%,?,15.4%
Cc1ccc(NC(=O)c2nc[nH]c2C(=O)N(C)Cc2ccccc2)cc1,?,-2.2%,102.0%,?,·
O=C(NCC(c1ccco1)S(=O)(=O)c1cccs1)c1ccc(C(F)(F)F)cc1 (stereo not given),·,4.47µM*,·,·,·
O=C(CSc1nc2ccccc2c(=O)n1-c1ccc(F)c(Cl)c1)Nc1cccc(S(=O)(=O)N2CCOCC2)c1,4.15µM*,-2.3%,-9.1%,?,?
CCCCCC(=O)N(Cc1ccccc1)c1c(N)n(CCOC)c(=O)[nH]c1=O,·,·,1.0%,·,·
COc1ccc(OC)c(CNS(=O)(=O)c2cc(-c3onc(C)c3C)ccc2C)c1,·,1.0%,·,·,·
SMILES,Pf growth 96h,Sm TGR block,AMA1-RON2 inh,Pf growth 48h,NS1 function inh
CCn1c(CNC(=O)Cc2ccc(OC)cc2)nnc1SCCOc1ccccc1,?,-22.5%,7.5%,·,-4.3%
CCN(CC)C(=O)CSc1nc2ccccc2c(=O)n1CC1CCCCC1,?,-7.7%,-5.7%,4.15µM*,-10.8%
O=C(NCCCCC(NC(=O)C1CCCCC1)C(=O)O)c1ccccc1 (stereo not given),8.28µM*,-4.5%,-1.0%,?,-18.4%
C=C1CCN([C@@H](Cc2ccccc2)C(=O)NCc2ccc(Cl)cc2)S(=O)(=O)c2ccccc21,·,·,-3.2%,·,·
CCn1c(=O)cc(SCC(=O)NCc2cccc(Cl)c2)c2ccccc21,·,-5.7%,·,·,·
COc1ccccc1NC(=O)C(=O)/C=C(\O)c1ccccc1,77.6%,-12.1%,15.1%,106.1%,-2.6%
